Screens (PubChem)
In the library only some 4.5% were active in any assay of this set; here they are far more common.
hgDAF-12 ag: H. glycines DAF-12 receptor agonists, primary screen, cell-based, luminescence, HEK293, GAL4 fusion, UAS-luciferase; HEK293 GAL4-hgDAF12 UAS-luciferase reporter, agonist luminescence; normalized to butyrate control; 370,000 compounds, 1.8% hits; activation, % at 6.8 µM; Nuclear hormone receptor DAF-12 (Heterodera glycines), GAL4 fusion;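 active means activation above a cutoff set at the mean of all screened compounds plus 3 SD, cut at about 10% in these data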;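 further: 0% = DMSO wells and 100% = sodium butyrate wells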
DAX1 inh-1: DAX1 (NR0B1) inhibitors, primary screen, cell-based, HEK293, Gal4-DAX1, luciferase luminescence; Nuclear receptor subfamily 0 group B member 1 (Homo sapiens), P51843; HEK293 Gal4-DAX1 luciferase reporter; inhibition, % at 6.75 µM; 340,000 compounds, 0.99% hits;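 active means inhibition above the mean over all tested compounds plus 3 SD, cut at about 4.2% in these data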;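 further: 0% = DAX1-transfected cells with DMSO and 100% = empty-vector control cells with DMSO; inhibition shows as a rise in luminescence from relieved DAX1 repression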
ssDAF-12 act: S. stercoralis DAF-12 nuclear receptor activators, primary screen, cell-based, luminescence, HEK293, GRIP1 co-expression, lit1-tk-luc. Nuclear hormone receptor DAF-12 (Strongyloides stercoralis). HEK293 ssDAF-12/GRIP1 lit1-tk-luc reporter; % of 3 µM dafachronic acid response. 370,000 compounds, 1% hits. activation, % at 6.8 µM;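 active means activation above the mean over all tested compounds plus 3 SD, cut at about 0.9% in these data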;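 further: 0% = DMSO-only wells and 100% = 3 µM delta7-dafachronic acid wells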
hcDAF12 agonist: H. contortus DAF-12 nuclear receptor activators, primary screen, cell-based, luminescence, HEK293, lit1-tk-luc reporter | HEK293 hcDAF-12 lit1-tk-luc reporter; 0% DMSO, 100% Δ7-dafachronic acid | activation, % at 6.8 µM | 370,000 compounds, 1.4% hits;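 active means activation above the mean of all tested compounds plus 3 SD, cut at about 5.5% in these data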;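 further: 100% = response to 3 µM Δ7-dafachronic acid high control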
GAA850 FXN act: FXN promoter activators, primary screen, cell-based, luciferase luminescence, HEK293 lucGAA850; HEK293 lucGAA850 FXN promoter luciferase reporter, 24 h; percent of 10 µM SAHA response; 360,000 compounds, 0.56% hits; activation, % at 6 µM; AID 540364, 2011;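 active means activation above the average of all compounds screened plus 3 SD, cutoff fixed separately per campaign, cut at about 7.5% in these data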;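 further: 0% = DMSO wells and 100% = 10 µM SAHA wells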
DAX1 inh-2: DAX1 (NR0B1) inhibitors on StAR promoter, primary screen, cell-based, luminescence, SF-1 (NR5A1), full-length DAX-1; inhibition, % at 6.8 µM; HEK293T StAR-luciferase reporter, SF-1/DAX-1 repression relief; AID 652010, 2013; 370,000 compounds, 1.1% hits;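 active means inhibition above the mean over all tested compounds plus 3 SD, cut at about 3.6% in these data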;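 further: 0% = DAX-1 cells with DMSO and 100% = cells lacking DAX-1 with DMSO; higher inhibition means more luminescence from relief of DAX-1 repression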
DAX1 conf: DAX1 (NR0B1) inhibitors relieving SF-1 repression, confirmation, cell-based, luminescence, HEK293T, full-length DAX-1, SF-1 activated StAR promoter; shares compounds with DAX1 inh-2; HEK293T StAR-promoter luciferase reporter, SF-1/DAX-1 repression; inhibition, % at 6.8 µM; 2,400 compounds, 87% hits; AID 652134, 2013;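 active means inhibition above the average of every tested compound plus 3 SD, cut at about 3.8% in these data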;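 further: 0% = DAX-1 cells with DMSO and 100% = no DAX-1 control cells with DMSO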
Target sequence (P51843 whole entry, looked up): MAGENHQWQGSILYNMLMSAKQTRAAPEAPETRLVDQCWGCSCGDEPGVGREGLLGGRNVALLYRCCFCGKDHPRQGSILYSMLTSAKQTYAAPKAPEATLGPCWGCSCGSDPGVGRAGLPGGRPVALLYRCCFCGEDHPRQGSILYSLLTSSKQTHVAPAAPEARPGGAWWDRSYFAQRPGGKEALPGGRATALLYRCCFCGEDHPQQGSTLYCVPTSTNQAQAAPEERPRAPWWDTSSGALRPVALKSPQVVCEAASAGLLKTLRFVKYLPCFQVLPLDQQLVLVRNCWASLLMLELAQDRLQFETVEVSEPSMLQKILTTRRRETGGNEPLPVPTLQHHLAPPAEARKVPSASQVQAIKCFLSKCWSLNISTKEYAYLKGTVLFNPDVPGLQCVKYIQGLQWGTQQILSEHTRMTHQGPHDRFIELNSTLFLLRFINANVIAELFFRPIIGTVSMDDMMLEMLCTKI
SF1 AF2mut Luc: StAR reporter signal changes without DAX1, counter-screen for DAX1 inhibitor project, cell-based, luminescence, AF-2 mutant SF-1, transactivation. AID 652136, 2013. 2,400 compounds, 78% hits. HEK293 StAR-luciferase, SF-1 AF2 mutant. inhibition, % at 6.8 µM. shares compounds with DAX1 inh-2;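 active means inhibition above the mean of all tested compounds plus 3 SD, cut at about 3% in these data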;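 further: 0% = DAX-1 transfected cells with DMSO and 100% = cells without DAX-1 with DMSO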
Starred values were filed as active, the others as inactive; . = not tested or not shown.

SMILES	hgDAF-12 ag	DAX1 inh-1	ssDAF-12 act	hcDAF12 agonist	GAA850 FXN act	DAX1 inh-2	DAX1 conf	SF1 AF2mut Luc
CCN(CC)CCOC(=O)c1ccc(NC(=O)CCCN2C(=O)/C(=C/c3cccs3)SC2=S)cc1	-0.4	0.9	-0.9	-0.1	0.3	6.2*	8.5*	5.4*
CNC(=S)Nc1cccc(-c2cnc3ccccc3n2)c1	5.2	1.2	-0.7	2.1	1.2	1.1	.	.
CCN(CC(=O)Nc1ccccc1C(F)(F)F)C(=O)c1ccc(N2CCCC2=O)cc1	5.0	0.4	-1.3	-1.4	2.5	0.3	.	.
O=C(Nc1ccc(-c2nc3ccccc3[nH]2)cc1)C1CCCO1 (stereo unspecified)	13.1*	-1.0	0.0	5.4	-1.5	7.7*	15.3*	8.9*
O=S(=O)(NCc1cn(Cc2ccccc2)nn1)c1ccccc1Br	-1.7	.	-1.4	-0.8	.	0.2	.	.
CC(=Nc1ccccc1)C1=C(O)C(Cc2ccccc2)NC1=O (stereo unspecified)	4.5	2.3	0.6	4.4	3.2	8.2*	30.8*	-4.8
CC(=O)N1CCN(c2ccc(NCc3ccc(F)cc3)cc2)CC1	-2.0	3.4	-1.7	-1.2	0.4	-1.7	.	.
COc1ccc(C(=O)NCCn2ccc3ccccc32)cc1	-0.6	2.0	-0.7	-0.5	0.3	-0.2	.	.
Cc1cccc(C)c1-n1nnnc1C(c1ccccc1OC(F)(F)F)N1CCN(C/C=C/c2ccccc2)CC1 (stereo unspecified)	5.7	.	-0.8	-0.8	.	4.7*	-3.5	-1.1
CSCCCNC(=O)Cn1nc(Cc2ccncc2)c2ccccc2c1=O	-0.5	.	-0.7	0.1	.	0.1	.	.
Cc1ccc(C(=O)Nc2ccc3c(c2)CCC3)cc1	6.5	-4.2	-0.4	5.0	-0.8	4.6*	6.0*	4.2*
Cc1ccnc2nc(C(=O)Nc3ccc4c(c3)OCO4)nn12	9.2	0.9	0.3	3.0	5.5	4.6*	8.9*	5.2*
Cc1cccc(C(=O)Nc2nnc(SCC(=O)NCc3ccco3)s2)c1	9.1	0.8	0.4	0.1	1.5	5.6*	2.9	2.5
c1ccc(Cc2cnc(N3CCN(Cc4csc5ccccc45)CC3)nc2)cc1	-1.6	.	-1.6	-3.0	.	-2.1	.	.
Nc1c(C(=O)C2CC2)sc2nc3c(cc12)CCC3	11.1*	3.3	0.3	4.0	4.3	4.7*	9.8*	10.0*
CCCNCc1nnc(-c2ccccc2Cl)o1	3.0	1.4	-1.4	-1.4	0.7	0.1	.	.
O=C(O)c1cc(N/N=C/C=C/c2ccccc2)ccc1Cl	10.1	1.3	0.1	5.3	3.8	8.6*	11.8*	6.2*
Cc1ccc(CONC(=O)c2ccc(C)cc2)cc1	8.8	2.9	0.9	0.5	2.1	5.9*	5.9*	3.5*
O=C(Nc1ccc(Cl)cc1Cl)c1ccc2c(=O)n3c(nc2c1)CCC3	5.2	2.8	0.3	2.5	5.3	8.7*	11.4*	7.5*
COc1ccc(/C=C2\Sc3ccc(C(=O)NCCCN4CCCC4)cc3N(C)C2=O)cc1OC	1.6	0.5	-1.2	-0.7	2.4	4.6*	6.0*	0.0
CC(C)(C)c1ccc(C(=O)/C=C2\NC(=O)CS2)cc1	11.8*	-0.9	0.2	6.1*	5.7	5.2*	17.9*	9.2*
COC1=Nc2ccccc2N2CCN=C12	-1.6	.	-0.3	1.5	.	0.6	.	.
Cc1cc(C)n2nc(C(=O)Nc3ccc4c(c3)OCCO4)nc2n1	8.3	0.5	-0.7	2.2	5.5	6.0*	5.6*	2.6
O=C(Nc1ccc2c(c1)OCO2)c1cc(C2CC2)on1	8.9	3.2	-0.1	4.1	3.9	7.0*	13.0*	7.8*
O=C(Nc1ccc(CN2CCOCC2)cc1)c1cc2ccccn2n1	5.1	-2.3	-0.6	4.4	-1.4	6.2*	9.8*	3.0*
SMILES	hgDAF-12 ag	DAX1 inh-1	ssDAF-12 act	hcDAF12 agonist	GAA850 FXN act	DAX1 inh-2	DAX1 conf	SF1 AF2mut Luc
CCc1ccccc1NC(=O)C/C(C)=N/NC(=O)COc1ccccc1C	1.0	-0.4	-0.6	0.3	-0.6	0.0	.	.
COC(=O)C1CCN(C(=O)c2ccc3nc(-c4cccc(OC)c4)oc3c2)CC1	5.3	-0.7	0.3	1.8	7.4	4.8*	8.3*	5.0*
Clc1cccc(-c2cc3nc4c(c(NCc5ccco5)n3n2)CCCC4)c1	7.9	0.7	-1.0	2.2	7.4	4.5*	12.1*	4.8*
Cc1ccc2nc(-c3ccc(NC(=S)NC(=O)CC(C)C)cc3)sc2c1	6.3	3.4	-0.1	1.1	3.6	1.0	.	.
O=C(NC(=S)NN1CCOCC1)c1cc(Br)ccc1Cl	0.0	0.3	-0.5	1.4	0.3	5.2*	0.3	0.5
O=C(OCCN1CCCC12CCC(c1ccccc1)CC2)c1ccccc1 (stereo unspecified)	-0.6	.	-1.3	-2.3	.	-1.5	.	.
Cc1ccc(NC(=O)C(=O)Nc2ccc(C)cn2)nc1	3.7	0.1	-1.1	-0.3	4.2	1.1	.	.
Cc1cc(C(=O)COC(=O)Cc2c(F)cccc2Cl)c(C)n1C	10.0	2.5	-0.2	4.9	2.5	5.0*	5.8*	3.2*
CCN(CC)S(=O)(=O)c1ccc(C(=O)NCC2(N3CCOCC3)CCCCC2)cc1	0.3	0.3	-1.2	0.4	0.4	4.6*	3.2	2.1
